# According to PubChem BioAssay AID1851 (National Center for Advancing Translational Sciences (NCATS), 2009):
# About 5,100 (32%) of roughly 16,000 compounds were called active. Another 25% or so got no clear call; they are omitted. Calls come from the whole dose curve; as a rule, active = well fitted curve in the direction sought with a large enough effect; inconclusive = small, poorly fitted or top-dose-only effect, or effect the other way; inactive = no such curve, though single readings can be large or run the other way. The list shows a part of the results.
# Target: Cytochrome P450 3A4 (Homo sapiens) (UniProt P08684)
# Sequence (P08684 whole entry, looked up): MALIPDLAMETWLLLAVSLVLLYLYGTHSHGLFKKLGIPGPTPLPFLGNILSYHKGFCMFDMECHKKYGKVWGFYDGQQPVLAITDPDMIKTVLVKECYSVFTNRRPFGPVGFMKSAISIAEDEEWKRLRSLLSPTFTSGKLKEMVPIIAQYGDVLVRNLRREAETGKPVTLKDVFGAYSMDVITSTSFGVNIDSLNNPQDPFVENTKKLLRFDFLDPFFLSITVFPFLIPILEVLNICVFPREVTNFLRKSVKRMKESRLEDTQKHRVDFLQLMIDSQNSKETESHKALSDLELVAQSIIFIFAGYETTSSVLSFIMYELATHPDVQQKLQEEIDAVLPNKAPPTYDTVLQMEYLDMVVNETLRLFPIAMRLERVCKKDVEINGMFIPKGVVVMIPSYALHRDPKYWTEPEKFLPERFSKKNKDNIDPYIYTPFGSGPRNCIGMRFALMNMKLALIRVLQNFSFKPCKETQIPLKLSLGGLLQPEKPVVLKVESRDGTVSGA
# Assay: Cytochrome panel assay with activity outcomes
# Conditions: recombinant CYP, pro-luciferin dealkylation, luminescence, p450-cyp3a4; series mostly up to 57.1 µM; activity, negative = inhibition: at the top concentration
# % is set by controls: 0 for no effect and ±100 for the full control effect.
SMILES,"activity, negative = inhibition",AC50
COC(=O)[C@@]1(Cc2ccccc2)[C@H]2c3cc(C(=O)N4CCCC4)[nH]c3C[C@H]2CN1C(=O)c1ccccc1,–,2.51 µM (active)
COC(=O)C(NNc1ccccc1)(NC(=O)c1ccccc1F)C(F)(F)F (configuration not stated),–,1.58 µM (active)
CC(=O)NCCNc1ncnc2ccc(-c3ccoc3)cc12,-28.8% (inactive),–
COc1cc(CNCCc2ccccc2)ccc1OCC(=O)NC(C)(C)C,3.22% (inactive),–
O=C(CSc1nnc(-c2ccccn2)n1Cc1ccco1)Nc1ccc2c(c1)OCO2,–,0.891 µM (active)
Cc1nn(Cc2c(F)c(F)c(F)c(F)c2F)c(C)c1NC(=O)c1cccc(COc2ccc(Cl)cc2)c1,-20.6% [at 2.29 µM] (inactive),–
COc1cccc(-c2nc(NCCc3c[nH]c4ccc(OC)cc34)c3ccccc3n2)c1,–,2 µM (active)
Cc1c(/N=C/c2ccco2)n(Cc2ccccc2)c2ccccc12,–,7.08 µM (active)
Cc1onc(-c2ccccc2Cl)c1C(=O)Nc1nnc(Cc2ccc(Cl)cc2)s1,–,3.16 µM (active)
O=C(Nc1cccc(Cl)c1)N1CCN2C(=O)c3ccccc3C12c1ccccc1 (configuration not stated),-22.9% [at 2.29 µM] (inactive),–
CC(C)(C)CNCCO,-3.67% [at 11.4 µM] (inactive),–
COc1ccc(-c2oc3ccccc3c(=O)c2OC(=O)c2ccc(C)cc2)cc1,2.5% (inactive),–
Cc1[nH]nc(-c2ccc(O)cc2O)c1-c1ccc(Cl)cc1,–,3.55 µM (active)
COc1ccc(CNc2ccnc(-c3ccc(C(=O)N(C)C)cc3)n2)c(OC)c1,–,3.98 µM (active)
N[C@]1(C(=O)O)CCc2cc(P(=O)(O)O)ccc21,-9.83% (inactive),–
N#CC1=C(SCC(N)=O)NC2=C(C(=O)c3ccccc32)C1c1ccc(Cl)cc1 (configuration not stated),–,10 µM (active)
O=S(=O)(c1ccc(Br)cc1)N1CCN(S(=O)(=O)c2ccc(Br)cc2)CC1,0.222% [at 11.4 µM] (inactive),–
CC(C)=CCC/C(C)=C/CO/N=C1/C[C@@H](O)[C@@H](O)[C@@H]2[C@@H]3C(=O)N(C[C@@H]4CCCO4)C(=O)[C@H]3CC[C@@H]12,-23% [at 11.4 µM] (inactive),–
O=C(c1csnn1)N1CCC[C@@]2(CCN(Cc3nccs3)C2)C1,–,15.8 µM (active)
c1ncc(-c2ccoc2)c(NC2CC2)n1,–,7.94 µM (active)
O=C(COc1ccc([N+](=O)[O-])cc1)Nc1ccc(C(=O)NCc2cccnc2)cc1,–,12.6 µM (active)

SMILES,"activity, negative = inhibition",AC50
O=C(c1csnn1)N1CCC2(CCCN(c3ccc(-c4ccccc4)cc3)C2)CC1,–,7.94 µM (active)
FC(F)Sc1ccc(N=C2NN=C(c3ccc4c(c3)OCCO4)CS2)cc1,–,12.6 µM (active)
O=S(=O)(c1ccccc1)N1CCC2(CCCN(Cc3ccncc3)C2)CC1,–,3.98 µM (active)
Cn1cccc1C(=O)N1CCC[C@@]2(CCN(C(c3ccccc3)c3ccccc3)C2)C1,–,12.6 µM (active)
CCCc1c(OCCCOc2ccc(OCC(=O)O)cc2)ccc(C(C)=O)c1O,-20.2% (inactive),–
CC(NC(=O)OCc1ccccc1)C(=O)NCC1CCCO1 (configuration not stated),-4.26% (inactive),–
O=C1C=C(NCCN2CCOCC2)CC(c2ccccc2)C1 (configuration not stated),-22.3% (inactive),–
c1ccc(C2CCC(N3CCC(N4CCCCC4)CC3)CC2)cc1 (configuration not stated),-4.19% [at 2.29 µM] (inactive),–
CCn1c(CCNC(=O)c2ccc(Cl)cc2Cl)n[nH]c1=S,–,14.1 µM (active)
O=C(CCN1C(=O)C2C3C=CC(C3)C2C1=O)NCCN1CCCc2ccccc21 (configuration not stated),–,3.98 µM (active)
COc1ccc(OCCn2c(C)c(/C=N/n3cnnc3)c3ccccc32)cc1,–,0.501 µM (active)
Cc1cc(C)cc(-n2c(C)cc(C=C(C#N)C#N)c2C)c1,4.93% (inactive),–
O=C(c1ccc2nc3ccc(Cl)cc3c(=O)n2c1)N1CCOCC1,2.72% (inactive),–
CCC[C@@H]1C[C@@]1(CCC)C(NS(=O)(=O)c1cccc2cccnc12)c1ccc(Cl)cc1 (some centres not stated),–,0.794 µM (active)
C/C(CCN1CCCc2nc(C)c(C)cc21)=N\O[C@@H](C)CN1CCCCc2nc(C)c(C)cc21,–,3.98 µM (active)
O=C(NCC1CCCO1)C1CCC(=O)N1CCc1ccccc1 (configuration not stated),-13.8% (inactive),–
O=[N+]([O-])c1ccc2c(c1)Cc1cc(N=Cc3ccc4c(c3)OCO4)ccc1-2,-16.1% [at 11.4 µM] (inactive),–
CCC(=O)Nc1cc(-c2nn(C)c(=O)c3ccccc23)ccc1N1CCCCC1,-26.6% (inactive),–
COc1ccc(C(=O)Nc2ccc3c(c2)nc(CN2CCN(C(C)=O)CC2)n3C)cc1,-0.562% [at 2.29 µM] (inactive),–
CC1CC2=C(NC(=S)NC2c2ccc(F)cc2)/C(=C/c2ccc(F)cc2)C1 (configuration not stated),–,5.01 µM (active)
COc1ccc(C)cc1NC(=O)c1cc2cc3ccc(C)cc3nc2o1,-12.1% (inactive),–

SMILES,"activity, negative = inhibition",AC50
CN(C)S(=O)(=O)Oc1ccccc1C(=O)Nc1cccc(C(F)(F)F)c1,–,11.2 µM (active)
CN(C)CCn1c(C(=O)O)cc2ccccc21,6.42% (inactive),–
CCOC(=S)NC(=O)c1sc2ccccc2c1Cl,-1.55% (inactive),–
Cc1ccc(S(=O)(=O)N2CCN(S(C)(=O)=O)C2)cc1,-0.447% [at 11.4 µM] (inactive),–
CS(=O)(=O)Nc1ccc(Nc2c3ccccc3nc3ccccc23)cc1,-25.8% [at 11.4 µM] (inactive),–
CC(/C=N\NC(=O)Cn1c(C)nc2ccccc21)=C\c1ccccc1,1.66% (inactive),–
COc1cc(/C=N/NC(=O)c2cccnc2)ccc1OC(=O)c1ccco1,–,14.1 µM (active)
Cn1c(=O)n(-c2cccc(Cl)c2)c(=O)c2c3c(sc21)COC(C)(C)C3,-4.67% [at 2.29 µM] (inactive),–
CC1(C)OCC([C@H](O)C2=CCCCC2=O)CO1,-7.04% [at 11.4 µM] (inactive),–
CCc1nnc(NC(=O)C2CCN(C(=O)NC3CCCCC3)CC2)s1,-25.1% (inactive),–
COc1ccc(C(=O)Nc2ccc(S(=O)(=O)N3CCOCC3)cc2)cc1OC,3.48% (inactive),–
O=C(Nc1ccccc1)N1CC[C@@]2(CCCN(C(=O)c3ccco3)C2)C1,-27.6% (inactive),–
COCCN=C1Sc2nc3c(C)cccc3cc2CN1Cc1ccco1,–,14.1 µM (active)
O=C(NCC(c1cccs1)N1CCOCC1)c1ccco1 (configuration not stated),-11.4% (inactive),–
CC(C)C(=O)Nc1ccc(Sc2ccc(F)cc2)cc1,-3.21% (inactive),–
CCCCCCCCCCCCCCC/C=C\[C@H](O)[C@@H](NC(=O)CCCCCCCCCCCCC)OC (tested in a mixture with another compound),15.6% (inactive),–
CCOc1ccc(Cc2nc(C)c(CC(=O)N3CCOCC3)c(=O)[nH]2)cc1,1.75% [at 11.4 µM] (inactive),–
CC(C)(C)c1cc(C(=O)O)c(CN2CCCCC2)o1,-12.5% (inactive),–
CC#CCCCC(=O)Nc1cc(OC)nc(OC)n1,–,14.1 µM (active)
COc1cccc(NC(=O)CSc2nc3ccccc3cc2Cc2ccccc2)c1,–,3.55 µM (active)
